IL-1B inflam inh = blocks inflammasome-driven IL-1 beta release | THP-1 LPS/ATP IL-1B secretion, AlphaLISA, 16 h; stronger effect = lower value | 360,000 compounds, 4.7% hits | activity change, % at 57.5 µM | AID 743279; in the data active = activity change below about -50%; inconclusive = mostly about -30% to -49%
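Secreted IL-1B measured by AlphaLISA bead assay after 16 h compound exposure of THP-1 cells; compounds (final up to 57.5 uM) added 1 h before LPS (250 ng/mL) and ATP (1.25 mM) stimulation; lower signal means less secretion.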
ATXN2 expr inh = ATXN2 expression inhibition | HEK-293 ATXN2-luciferase reporter, luminescence, 24 h | 360,000 compounds, 0.72% hits | Potency, µM (highest dose often 57 µM), actives largely listed as inhibitors | AID 1745845; note: nearly all actives have a fitted effect of over 55% in size
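qHTS (up to 57 uM final) was run with 24 h compound exposure of reporter cells at 37 °C. Each well was multiplexed: SteadyGlo luminescence measured ATXN2-luciferase expression after a fluorogenic Gly-Phe-AFC viability readout (25 uM final).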
a7 integrin act = activators of alpha7 integrin expression for muscular dystrophy. Potency, µM (series often up to 38.3 µM), usual class: activators. alpha7betagal myoblasts, beta-gal FDG fluorescence, 48 h. 350,000 compounds, 0.064% hits; note: nearly all actives have a fitted effect of over 60% in size
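Alpha7betagal+/- myoblasts (passage 13) were plated 16-24 hr, then exposed to compounds (1:260 dilution of DMSO stock) for 48 hours at 37C. After MPER lysis, β-galactosidase reporter activity was read as FDG fluorescence (ex 480/em 540) after 30 minutes.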
DRD3 agonist = agonists of human D3 dopamine receptor; AID 652048; max activation, %; P35462; 410,000 compounds, 0.58% hits; D3R DiscoveRx beta-arrestin cells, luminescence, 90 min; in the data active = max activation above about 30%
Target sequence (P35462 whole entry, looked up): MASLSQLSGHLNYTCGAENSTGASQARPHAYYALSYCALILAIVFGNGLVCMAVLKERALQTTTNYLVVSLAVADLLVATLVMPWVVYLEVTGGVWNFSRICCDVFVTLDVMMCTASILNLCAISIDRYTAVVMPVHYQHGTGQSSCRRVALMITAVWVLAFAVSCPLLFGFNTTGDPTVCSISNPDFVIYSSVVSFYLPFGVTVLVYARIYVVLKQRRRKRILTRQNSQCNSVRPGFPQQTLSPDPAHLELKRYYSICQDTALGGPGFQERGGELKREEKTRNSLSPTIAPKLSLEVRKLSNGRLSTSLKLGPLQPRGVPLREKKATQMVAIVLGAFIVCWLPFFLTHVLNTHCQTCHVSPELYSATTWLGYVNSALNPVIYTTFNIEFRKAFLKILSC
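Agonist mode: compounds and dopamine controls were applied to plated cells for 90 min at 37 degrees C after an overnight attachment at 1500 cells/well. Luminescent read-out followed 30 - 60 minutes at room temperature with DiscoveRx detection reagent.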
DRD3 antagonist = D3 dopamine receptor (human) antagonism; P35462; D3R cells, DiscoveRx beta-arrestin luminescence, antagonist mode; stronger effect = lower value; max response, negative = inhibition, %; 360,000 compounds, 2.5% hits; AID 652054; in the data active = max response below about -50%; inconclusive = no clear call, values can overlap the other calls
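Cells expressing the human receptor were seeded at 1500 cells/well, incubated overnight at 37 degrees C in 5% CO2, then exposed to library compounds with dopamine controls for 90 minutes at 37 degrees C before luminescent detection.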
ATXN viability = cell viability loss in ATXN counter-screen | S2 cells (HEK-293 line with an ATXN2-luciferase reporter) viability, CellTiter-Fluor protease fluorescence, 24 h | Potency, µM (top dose mostly 56.7 µM), usual class: cytotoxic | AID 651635 | 400,000 compounds, 0.49% hits; note: nearly all actives have a fitted effect of over 40% in size
A number is an active result; n = inactive; u = inconclusive; x = no result shown. An excerpt weighted towards active compounds, which were near 7% of everything screened. Unless noted, calls come from the whole dose curve; as a rule, active = well fitted curve in the direction sought with a large enough effect; inconclusive = small, poorly fitted or top-dose-only effect, or another doubt; inactive = no such curve, though single readings can be large; an effect the other way counts as inactive or inconclusive.

SMILES	IL-1B inflam inh	ATXN2 expr inh	a7 integrin act	DRD3 agonist	DRD3 antagonist	ATXN viability
CCOC(=O)C1=C(COC(=O)CCOc2ccccc2C)NC(=O)NC1C (stereo not drawn)	n	n	n	n	-65	n
CCCCN1C(=O)/C(=c2\sc3nc(=O)c(-c4ccccc4)nn3c2=O)c2ccccc21	n	n	n	n	-69	n
COc1cc2c3nnc(-c4ccc(F)cc4)c-3cn(Cc3cccc(C)c3)c2cc1OC	-97.8	u	n	n	n	n
C/C=C(\C)C(=O)NCCN1C2=NC[C@H](Cc3ccc(O)cc3)N2C[C@H]1Cc1ccc(O)cc1	n	n	n	n	n	n
C=CCn1c(SCC(=O)NCCO)nc2sc(C)c(C)c2c1=O	n	n	n	n	n	u
CCN(CC)c1ccc(CNc2nc3ccccc3n2C)cc1	n	n	n	n	n	n
NC(=O)c1ccsc1NC(=O)COC(=O)c1cc(=O)[nH]c2ccccc12	n	n	n	n	n	n
NC(=O)c1nsc(C(=O)N(c2ccccc2)C(C(=O)NCC2CCCO2)c2ccc3ncccc3c2)c1N (stereo not drawn)	-55	n	n	n	n	x
CN(C(=O)CSc1ncccc1C(=O)O)c1ccccc1	n	n	n	n	n	n
O=C1COc2cc(S(=O)(=O)NCc3ccco3)c(Cl)cc2N1	x	x	x	n	x	x
N=c1c2c(ncn1Cc1ccco1)Oc1ccc3ccccc3c1C2c1ccccc1 (stereo not drawn)	-62	22µM	n	n	n	x
C[C@H](CO)N1C[C@H](C)[C@@H](CN(C)C(=O)Nc2ccc(C(F)(F)F)cc2)Oc2ccc(NC(=O)C3CCCCC3)cc2C1=O	-53	u	n	n	u	u
Cc1cc2c(cc1S(=O)(=O)CCC(=O)Nc1cccc(C(F)(F)F)c1)OCC(=O)N2	n	n	n	n	n	n
CN1CCC(=O)N([C@H](CSc2ccc(Br)cc2)Cc2ccccc2)CC1	u	n	n	n	n	n
Cc1ccc(S(=O)(=O)N(CC(O)CN2CCOCC2)c2cc(Cl)ccc2Cl)cc1 (stereo not drawn)	n	n	n	n	-53.5	n
CCCOC(=O)c1c(NC(=O)c2nc3ncccn3n2)sc(C(=O)OCC)c1C	x	n	x	n	x	n
COc1ccc(/C=C/CN2CCC(CO)(Cc3ccccc3Cl)CC2)cc1	-79	n	n	n	n	n
COc1cc(C(=O)N/N=C/c2cc([N+](=O)[O-])cs2)cc(OC)c1OC	n	n	n	n	-50.1	n
CC(=O)c1ccc(Nc2nc(N3CCOCC3)nc(N3CCOCC3)n2)cc1	-54	n	n	n	n	n
Cc1ccc(-c2noc(CCC(=O)NCc3ccccc3CN3CCOCC3)n2)cc1	n	n	n	n	n	n
CCc1ccccc1S(=O)(=O)Cc1ccc(C(=O)N2CCN(c3ccccn3)CC2)o1	n	n	n	n	n	n
O=C1CC(/C=C/c2ccccn2)=Nc2ccccc2N1	-75	n	n	n	u	n
COc1ccc(-c2nc(Cn3c(SCc4ccc(F)cc4)nc4cccnc43)c(C)o2)cc1	x	x	x	n	x	x
O=c1c2c([nH]c3ccc(Br)cc13)CCCC2	n	n	n	n	n	n
Cc1ccc(C(NC(=O)/C=C\c2ccc3c(c2)OCO3)C(=O)Nc2ccc3c(c2)OCO3)cc1 (stereo not drawn)	n	n	n	n	-88.4	n
SMILES	IL-1B inflam inh	ATXN2 expr inh	a7 integrin act	DRD3 agonist	DRD3 antagonist	ATXN viability
Cc1ccccc1C(=O)NCCCNC(=O)c1ccccn1	n	n	n	n	n	n
CCOc1ccc(Nc2nc(N)nc(CN3CCN(c4ccccc4F)CC3)n2)cc1	n	n	n	n	n	n
Cc1cccc(C(=O)N2c3ncnn3C3(CCCCC3)[C@@H]3CCCC[C@@H]32)c1	x	n	x	n	x	n
Cc1ccc(C(=O)CSc2nccn2-c2ccccc2)cc1	n	n	n	n	n	n
Cc1cccc2c(=O)c(C(=O)NCCc3ccccc3)c[nH]c12	n	n	n	n	n	n
Nc1nonc1/C(=N/O)N1CCN(CCO)CC1	n	n	n	n	-63.6	n

Screening results: PubChem BioAssay, National Center for Advancing Translational Sciences (NCATS)
